Screening results: PubChem BioAssay, National Center for Advancing Translational Sciences (NCATS)
DT40 TDP1 no CPT: qHTS for Inhibitors of human tyrosyl-DNA phosphodiesterase 1 (TDP1): qHTS in cells in absence of CPT. DT40 Tdp1-/- hTDP1 cells, no CPT, ATP luminescence, 48 h. AID 686978, 2013. hit rate 15% among 420,000. Potency, µM (titrated, usually from 46.2 µM), most hits filed as inhibitors; further: nearly all actives have a fitted effect of over 55% in size
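Chicken DT40 Tdp1-/- cells complemented with human TDP1, screened without camptothecin (DMSO vehicle only), 400 cells/well. Compounds pin-transferred, cells incubated at 37 °C for at least 48 hr. Growth read as ATP-dependent luminescence (CellTiter-Glo, 30 min at RT).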
ClpP mod: qHTS Assay for Activators of ClpP; ATP-dependent Clp protease proteolytic subunit (Bacillus subtilis (strain 168)), P80244; purified B. subtilis ClpP, FRET peptide cleavage, 20 min; Potency, µM (titrated, usually from 57.5 µM); hit rate 1.9% among 340,000; AID 651965, 2013; active means well fitted falling curve with a large enough effect; inconclusive means small, poorly fitted or top-dose-only effect; inactive means no such curve, though single readings can be large or run the other way; further: the source files actives as falling curves though it sought activators and does not explain the sign; nearly all actives have a fitted effect of over 65% in size
Target sequence (P80244 whole entry, looked up): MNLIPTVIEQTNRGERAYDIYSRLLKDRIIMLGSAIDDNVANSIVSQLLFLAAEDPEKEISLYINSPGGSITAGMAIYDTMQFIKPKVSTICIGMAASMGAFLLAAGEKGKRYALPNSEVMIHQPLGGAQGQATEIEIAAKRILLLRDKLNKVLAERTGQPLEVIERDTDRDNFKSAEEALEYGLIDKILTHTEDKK
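ClpP 10 microg/mL final, pH 8 Tris/KCl buffer with BSA, glycerol, Tween-20; compound pinned in; FRET-FV substrate; RT 20 min; Ex320/Em430; ΔFRET vs ADEP 5.8 microM, DMSO, no enzyme.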
TDP1 block: qHTS Assay for Inhibitors of Tyrosyl-DNA Phosphodiesterase (TDP1). Tyrosyl-DNA phosphodiesterase 1 (Homo sapiens), Q9NUW8. recombinant TDP1, AlphaScreen DNA substrate cleavage. Potency, µM (highest dose often 130 µM), most hits filed as inhibitors. hit rate 0.28% among 350,000. AID 485290, 2010; further: nearly all actives have a fitted effect of over 40% in size
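Enzyme-compound mixtures sat 15 min at room temperature, followed by a 5 min reaction with 15 nM final substrate and 10 min with AlphaScreen beads. Recombinant human Tdp1 was used at 1 nM final.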
TDP1 cell CPT: qHTS for Inhibitors of human tyrosyl-DNA phosphodiesterase 1 (TDP1): qHTS in cells in presence of CPT | AID 686979, 2013 | chicken DT40 Tdp1-/-;hTDP1 cells + 20 nM CPT, ATP luminescence, 48 h | Potency, µM (doses to about 46.2 µM), actives largely listed as inhibitors | hit rate 12% among 420,000; further: nearly all actives have a fitted effect of over 55% in size
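Chicken DT40 Tdp1-/- cells complemented with human TDP1, 400 cells/well, exposed to compounds plus 20 nM camptothecin for at least 48 h at 37 C; viability read as ATP content by CellTiter-Glo luminescence.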
Each line names hits and unclear results; the compound was inactive in the other large screens; ! = a repeat was not active. This is a sample that favours compounds with a hit; in the whole collection about 17% have one here. Unless noted, the call rests on the fitted dose curve; in most records, active means well fitted curve in the direction sought with a large enough effect; inconclusive means small, poorly fitted or top-dose-only effect, or another doubt; inactive means no such curve, though single readings can be large; an effect the other way counts as inactive or inconclusive.

O=C(NCCN1CCOCC1)c1cnn(-c2nccc(-c3cc4ccccc4o3)n2)c1C1CC1	DT40 TDP1 no CPT inconclusive, TDP1 cell CPT 18.4µM (no result: ClpP mod, TDP1 block)
COc1ccc(NS(=O)(=O)c2ccc3oc(SC)nc3c2)cc1	DT40 TDP1 no CPT 9.2µM, TDP1 cell CPT 12µM (no result: ClpP mod, TDP1 block)
C=C(C)C1(O)OC(=O)C=C1OC (configuration not stated)	DT40 TDP1 no CPT 16µM, TDP1 cell CPT 5.2µM
Cc1nc(N2CCC(C)CC2)c2oc3ccccc3c2n1	DT40 TDP1 no CPT inconclusive, TDP1 cell CPT inconclusive
Cc1c(-c2ccccc2)nc2ccccc2c1C(=O)Nc1ccncc1	none
Cc1ccc(S(=O)(=O)c2cn(Cc3ccccc3F)c3cc4c(cc3c2=O)OCO4)cc1	DT40 TDP1 no CPT inconclusive, TDP1 cell CPT 5.8µM
C=CCOc1ccc(NC(=O)C(=O)NCCCn2ccnc2)cc1	none
CCOC(=O)c1sc(NC(=S)NC(=O)C2CCCC2)cc1C	DT40 TDP1 no CPT 16µM, TDP1 cell CPT inconclusive
CC(C)C[C@H](NC(=O)c1nc[nH]c1C(=O)N1CCc2ccccc2C1)C(=O)OC(C)(C)C	DT40 TDP1 no CPT inconclusive, TDP1 cell CPT inconclusive
OC(c1ccc2ccccc2c1)c1ncc(-c2ccc(C(F)(F)F)cc2)[nH]1 (configuration not stated)	DT40 TDP1 no CPT inconclusive, TDP1 cell CPT inconclusive (no result: TDP1 block)
COc1cc(/C=N/N=C(N)N)ccc1OCc1ccccc1Cl	DT40 TDP1 no CPT 15µM, TDP1 cell CPT inconclusive
O=C(Cc1ccc(F)cc1)N1CCN(c2ccc([N+](=O)[O-])cc2)CC1	DT40 TDP1 no CPT inconclusive, TDP1 cell CPT 21µM (no result: TDP1 block)
CCc1ccc(C(O)c2ncc(-c3cccc(C(F)(F)F)c3)[nH]2)cc1 (configuration not stated)	DT40 TDP1 no CPT 23.1µM, TDP1 cell CPT inconclusive (no result: TDP1 block)
CC1CN(C(=O)COc2coc(CN3CCc4ccccc4C3)cc2=O)CC(C)O1 (configuration not stated)	none
COc1cc2c(cc1NC(=S)NC(=O)/C=C/c1ccco1)oc1ccccc12	DT40 TDP1 no CPT inconclusive, TDP1 cell CPT 16µM (no result: ClpP mod)
O=C(NCCCn1ccnc1)c1ccc(-c2cccc(C(F)(F)F)c2)o1	DT40 TDP1 no CPT inconclusive, TDP1 cell CPT inconclusive
CCC(=O)N1CCc2cc(S(=O)(=O)CCC(=O)N3CCN(c4cccc(Cl)c4)CC3)ccc21	DT40 TDP1 no CPT 9.2µM, TDP1 cell CPT 21µM
Cc1ccc2nc(NC(=O)c3ccccn3)sc2c1	DT40 TDP1 no CPT 6.5µM, TDP1 cell CPT 4.6µM (no result: ClpP mod)
Cc1ccc(NC(=O)c2c(C)oc3ccc(O)c(CN4CCOCC4)c23)cc1	DT40 TDP1 no CPT inconclusive, TDP1 cell CPT inconclusive
O=C1c2ccccc2C(=O)N1c1ccccc1O	none (no result: DT40 TDP1 no CPT, ClpP mod, TDP1 cell CPT)
COc1ccc(CNC(=O)c2ccc(CNS(=O)(=O)c3ccc(OC)cc3)cc2)cc1	none
Cc1ccc(OCc2nnn(CC(=O)NS(=O)(=O)c3c(C)noc3C)c2-c2ccccc2)cc1	DT40 TDP1 no CPT 1.03µM, TDP1 cell CPT inconclusive (no result: TDP1 block)
Cc1ccc(S(=O)(=O)N2CCN(C(=O)COC(=O)C3(C)CC3(Cl)Cl)CC2)c(C)c1 (configuration not stated)	DT40 TDP1 no CPT inconclusive, TDP1 cell CPT 23.1µM
COc1cccc(C(=O)Nc2cc3c4c(c2)CC(=O)N4CCC3)c1	none
CCCCN(CC)Cc1ccc(CNC(=O)Nc2ccc(F)cc2)o1	DT40 TDP1 no CPT 5.62µM, TDP1 cell CPT 4.47µM
CCN(CC)C(=O)CSc1nc(N)c2c3c(sc2n1)CC(C)CC3 (configuration not stated)	DT40 TDP1 no CPT 21µM, TDP1 cell CPT inconclusive
CN(C)C=O	none (no result: DT40 TDP1 no CPT, ClpP mod, TDP1 cell CPT)
CC(C#N)Sc1ncnc2sc3c(c12)CCC3 (configuration not stated)	none
O=C(/C=C/c1ccc(Cl)cc1Cl)Nc1ccncc1	DT40 TDP1 no CPT 15µM, TDP1 cell CPT inconclusive
Cc1cccc(OCCCn2ccnc2)c1	DT40 TDP1 no CPT inconclusive, TDP1 cell CPT 21µM
CC(=O)c1cccc(-c2ccnc3c2CC(C(=O)Nc2cccnc2)O3)c1 (configuration not stated)	none (no result: TDP1 block)
NS(=O)(=O)c1ccc(NC(=S)N2CCN(c3ccccc3Cl)CC2)cc1	DT40 TDP1 no CPT inconclusive, TDP1 cell CPT inconclusive
CCOc1ccccc1NC(=O)c1nc(SCc2ccccc2F)ncc1Cl	DT40 TDP1 no CPT inconclusive, TDP1 cell CPT inconclusive (no result: TDP1 block)
COc1ccccc1C(=O)Nc1ccc(NC(=O)c2cccs2)cc1	DT40 TDP1 no CPT inconclusive, TDP1 cell CPT inconclusive
O=C(OCC(=O)N1CCCC1)c1c(Cl)cccc1Cl	none (no result: ClpP mod)
CCC(C)c1ccccc1NC(=O)CN1CCN(C/C=C/c2ccccc2)CC1 (configuration not stated)	none (no result: ClpP mod)
N#CCCN1CCCN(CCC#N)CCN(CCC#N)CCCN(CCC#N)CC1	none (no result: ClpP mod, TDP1 block)
Cc1ccc(NC(=O)CCc2c(C)nc3c(-c4ccc(F)cc4)c(C)nn3c2C)cc1F	DT40 TDP1 no CPT inconclusive
Cc1nc2c(-c3ccc(F)cc3)c(C)nn2c(C)c1CCC(=O)Nc1ccccc1F	TDP1 cell CPT inconclusive
Cc1ccc(-c2nc(N/N=C/c3cccc([N+](=O)[O-])c3)c3ccccc3n2)cc1	DT40 TDP1 no CPT 15µM, TDP1 cell CPT 13µM
Cc1ccc(S(=O)(=O)N(C)c2ccc(OC(=O)c3ccc(=O)[nH]c3)cc2)cc1	DT40 TDP1 no CPT inconclusive, TDP1 cell CPT inconclusive
C[C@H](CO)N1C[C@H](C)[C@@H](CN(C)S(=O)(=O)c2ccccc2)Oc2c(NC(=O)Nc3ccc4c(c3)OCO4)cccc2C1=O	DT40 TDP1 no CPT inconclusive, TDP1 cell CPT 16µM
O=C(CSc1nc(-c2cccc(F)c2)[nH]c1-c1ccccc1)Nc1ccc2c(c1)OCCO2	DT40 TDP1 no CPT 11.6µM, TDP1 cell CPT 14.6µM
O=C(NC(c1cccnc1)c1ccc2c(c1)OCO2)C1CCN(CCOc2ccc(Cl)cc2Cl)CC1 (configuration not stated)	DT40 TDP1 no CPT inconclusive (no result: TDP1 block)
